Cruzain inh Det: inhibitors of Trypanosoma cruzi cruzain with detergent; purified cruzain, Z-FR-AMC fluorescence, 0.01% Triton; 0.43% of 200,000 active; P25779; Potency, µM, for the others: max response, negative = inhibition, usual class: inhibitors;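 also: plate controls were neutral wells for no effect and buffer without enzyme for full effect; nearly all actives have a fitted effect of over 40% in size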
Target sequence (P25779 123-467 limits assumed): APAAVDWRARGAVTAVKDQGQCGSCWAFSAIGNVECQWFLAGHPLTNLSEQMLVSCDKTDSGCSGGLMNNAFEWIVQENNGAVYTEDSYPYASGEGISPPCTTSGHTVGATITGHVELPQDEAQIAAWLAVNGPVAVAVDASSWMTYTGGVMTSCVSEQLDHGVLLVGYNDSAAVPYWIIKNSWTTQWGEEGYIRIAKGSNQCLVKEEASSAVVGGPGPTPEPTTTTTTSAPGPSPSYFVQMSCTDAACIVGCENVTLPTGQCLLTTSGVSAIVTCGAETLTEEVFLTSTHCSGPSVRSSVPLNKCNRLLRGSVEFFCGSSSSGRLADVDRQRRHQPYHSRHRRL
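Purified cruzain (1.5 nM final) was preincubated with compounds for 15 min at room temperature in 100 mM sodium acetate pH 5.5, 5 mM DTT, 0.01% Triton X-100. Reaction started with 2 uM Z-FR-AMC; AMC fluorescence change over 60 s gave activity.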
Cruzain noTriton: blocks cruzain activity in detergent-free assay | Potency, µM, inactives show max response, negative = inhibition, most hits filed as inhibitors | P25779 | purified cruzain, Z-FR-AMC fluorescence, no detergent | 2.3% of 200,000 active;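 also: plate controls were enzyme without inhibitor for no effect and buffer without enzyme for full effect; nearly all actives have a fitted effect of over 40% in size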
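Detergent-free condition (0.00005% Triton X-100) in acetate buffer pH 5.5 with DTT. 1.5 nM enzyme and compound were pre-mixed 15 min, then 2 uM Z-FR-AMC substrate added; reaction progress from fluorescence change between first and third reads (60 s).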
* marks the source's active call; other numbers are inactive results; u = inconclusive. The list is not random: actives were taken first. Their share in the collection is about 2.5%. Calls follow the shape of the dose curve; as a rule, active = well fitted curve in the direction sought with a large enough effect; inconclusive = small, poorly fitted or top-dose-only effect, or another doubt; inactive = no such curve, though single readings can be large; an effect the other way counts as inactive or inconclusive. Potency is read from the fitted curve at half-maximal effect.

SMILES	Cruzain inh Det	Cruzain noTriton
O=C(COc1ccc2ccccc2c1)Nc1nc2ccccc2[nH]1	1%	25µM*
COc1ccc(Cn2c(O)c(C=Nc3ccc(O)cc3)c3ccccc3c2=O)cc1	-3%	25µM*
CN(C)S(=O)(=O)c1ccc2c(c1)N(CC(=O)Nc1ccc(OC(F)(F)F)cc1)C(=O)CS2	-7%	u
CCN(CC)c1ccc(C=C(c2nnnn2-c2ccc(C)cc2)c2nnnn2-c2ccc(C)cc2)cc1	-5%	32µM*
Cc1ccc(Cl)cc1N1CCN(C(c2ccc(F)cc2)c2nnc(-c3ccccc3)o2)CC1 (stereo not drawn)	-1%	6.3µM*
COc1cc(OC)c(NC(=O)c2ccc(-n3cnc4cccnc43)cc2)cc1Cl	-5%	-2%
O=C(CN1C(=O)c2ccccc2C1=O)OC(C(=O)c1ccc(Cl)cc1)c1ccccc1 (stereo not drawn)	2%	32µM*
Cc1cccc(NS(=O)(=O)c2c(C)nc3sccn3c2=O)c1C	-5%	6%
CCOc1ccc(C2c3c(oc4ccc(C)cc4c3=O)C(=O)N2Cc2ccc3c(c2)OCO3)cc1OC (stereo not drawn)	0%	9%
COc1ccccc1OCC(=O)NCC(c1ccc(Cl)cc1)N1CCCCC1 (stereo not drawn)	-2%	-4%
Cc1nc(NC(=O)c2ccco2)sc1-c1csc(Nc2ccc(Cl)cc2Cl)n1	-3%	13µM*
Cc1ccc2scc(N3CCCC(C)C3)c(=O)c2c1 (stereo not drawn)	-4%	-7%
COc1ccc(-n2c(C)cc(C(=O)COC(=O)c3cc(NC(=O)c4cccs4)c(OC)c(OC)c3)c2C)cc1	1%	u
COc1ccc(C(=O)c2sc3nc(-c4ccccc4)ccc3c2N)cc1OC	-5%	2%
Cc1ccccc1C(=O)NC(=S)Nc1sc2c(c1C#N)CCCC2	-4%	u
CC1CCN(S(=O)(=O)c2ccc3c(c2)N(CC(=O)NC(C)C)C(=O)CS3)CC1	-3%	3%
Cc1cc2nc(-c3ccc(SCC(=O)N4CCc5ccccc54)nc3)[nH]c2cc1C	-2%	16µM*
CCc1ccc(NC(=O)CSc2nc3n[nH]c(C)c3c(=N)n2-c2cccc(OC)c2)cc1	-12%	13µM*
O=C(Nc1nnc(C2CCCCC2)s1)c1ccc(Br)s1	-2%	25µM*
CC(C)c1ccccc1NC(=O)COc1ccc(C(=O)NCCc2ccccc2)cc1	0%	u
CC1CCN(S(=O)(=O)c2cc(C(=O)N3CCN(c4cccc(Cl)c4)CC3)n(C)c2)CC1	-17%	u
CN(C)c1ccc(C(CNC(=O)COc2ccccc2)N2CCOCC2)cc1 (stereo not drawn)	-1%	1%
CCCC(=O)Nc1c(C(=O)N2CCN(c3ccccc3)CC2)oc2ccccc12	-7%	u
Clc1ccc(-c2nnc(-c3ccc(Br)cc3)c(N3CCSCC3)n2)cc1	1%	20µM*
O=S(=O)(Nc1cccc(Cl)c1)c1ccc2[nH]c3c(c2c1)CCCCCC3	4%	-27%
SMILES	Cruzain inh Det	Cruzain noTriton
O=C(Cc1nnc(NC(=O)Nc2ccc(Cl)cc2)s1)NCc1ccccc1	1%	10µM*
CCC1CN(C(=O)N2CCC(C(=O)N(C)Cc3ccccc3)CC2)c2ccccc2O1 (stereo not drawn)	-8%	-7%
O=C(CNC(=O)C1CCCCC1)OCc1cc(=O)oc2ccc3ccccc3c12	3.2µM*	-20%
Cc1ccc(CC(=O)N/N=C/c2ccc(OC(=O)c3ccc([N+](=O)[O-])cc3)cc2)cc1	-2%	u
CCCSCCCNC(=O)c1ccc2c(c1)nc1n2CCCCC1	1%	0%
CC(C)c1cccc2nc3c(c(C(C)(C)C)c12)Cn1c-3cccc1=O	-8%	u
Cc1ccc(-c2nn(-c3ccc(F)cc3F)c3c2cnc2ccc(F)cc23)cc1	-1%	-7%
Cc1cc2oc(C(=O)Nc3c(C(=O)Nc4ccccc4)oc4ccccc34)cc(=O)c2cc1C	1%	15%
COC(=O)/C=C1\SC(=NC(=O)c2cccc(Cl)c2)NC1=O	14µM*	-12%
NCCC[C@@H](CC(=O)N[C@@H]1CCCC[C@H]1C(=O)N[C@H](CC(=O)N[C@@H](CCC(=O)O)CC(=O)O)Cc1ccccc1)NC(=O)C[C@H](CO)NC(=O)[C@@H]1CNCC[C@H]1N	1%	15%
CCOC(=O)c1cc(-c2ccccc2)n(CC(=O)Nc2cc(Cl)c(OC)cc2OC)c1C	0%	-4%
O=C(COc1ccccc1F)OCc1cc(=O)n2nc(C3CC3)sc2n1	-1%	-1%
COCCNC(=O)CSc1nnc2[nH]c(=O)cc(C)n12	-1%	20%
CCCCN(CCCC)CC(O)Cn1cc(/C=C/C(=O)c2ccccc2)c2ccccc21 (stereo not drawn)	-7%	-1%
CS(=O)(=O)c1ccc2nc(NC(=O)c3cccc(NS(=O)(=O)c4ccc(F)c(F)c4)c3)sc2c1	-7%	-29%
Cc1ccc(Nc2nnc(SCC(=O)Nc3ncc(S(=O)(=O)c4ccc([N+](=O)[O-])cc4)s3)s2)cc1	-1%	7.9µM*
CCc1ccc2oc(-c3cccc(NC(=O)c4ccc(-c5cccc([N+](=O)[O-])c5)o4)c3)nc2c1	-3%	-5%
Cc1ccc(NC(=O)Cn2cc(S(=O)(=O)N3CCN(c4ccccc4F)CC3)c3ccccc3c2=O)cc1F	-2%	7.9µM*
C=CCN(CC=C)S(=O)(=O)c1ccc(NC(=S)NC(=O)c2ccco2)cc1	-3%	4%
CC(=O)N1CCc2cc(S(=O)(=O)CCC(=O)Nc3ccc(C)cc3Br)ccc21	-5%	6%
COc1ccccc1NC(=O)c1ccc(NC(=O)COC(=O)C(C)C)cc1	-4%	3%
COC(=O)c1ccc(/C=N/Nc2nc(-c3ccc(C)cc3)cs2)cc1	-11%	13µM*
O=C(COc1ccc(Br)cc1)Nc1cc(S(=O)(=O)N2CCCCC2)ccc1N1CCCCC1	-5%	u
O=C1CC(=C2c3ccccc3-c3ccccc32)C(=O)N1CCCCN1CCN(c2ccccc2)CC1	-16%	16µM*
COc1ccccc1Cc1nc2ccccc2nc1SCC(=O)Nc1cccc(Cl)c1C	2%	2%
SMILES	Cruzain inh Det	Cruzain noTriton
O=C(c1cccc(N2C(=O)C3CC=CCC3C2=O)c1)N1CCCCCC1 (stereo not drawn)	6%	3%
CC1(C)S[C@@H]2[C@H](NC(=O)C3(N)CCCCC3)C(=O)N2[C@@H]1C(=O)O	2%	0%
CCN1Cc2cccc(C(=O)Nc3ccc(F)cc3)c2C1=O	-3%	-5%
Cc1ccc(Cc2cnc(NC(=O)/C(C#N)=C/c3ccc(-c4ccccc4[N+](=O)[O-])o3)s2)cc1	-1%	10µM*
O=C(Nc1nc(C2C3CC4CC(C3)CC2C4)cs1)c1cc2cc([N+](=O)[O-])ccc2oc1=O (stereo not drawn)	-2%	25µM*
Cc1ccc2nc(SCC(=O)c3ccc4c(c3)OCO4)[nH]c2c1	-3%	u
COc1cc(OC)c2c(-c3cccc(-c4ccc(OC(F)(F)F)cc4)c3)cc(=O)oc2c1	-2%	u
Cc1ccc(Cl)cc1NS(=O)(=O)c1ccc2oc(=O)c3ncn(C)c3c2c1	-6%	20%
COc1ccc2[nH]c3c(NCCCN4CCCC4=O)ncnc3c2c1	u	-23%
COc1ccc(CNc2oc(-c3ccc(COc4ccc(OC)cc4)o3)nc2C#N)cc1	-3%	-22%
Cc1ccc(CNC(=O)Cn2c(=O)n(-c3cccc(Cl)c3)c(=O)c3sc4ccccc4c32)cc1	-3%	13µM*
Cc1ccccc1-c1ccc(Nc2ccc(N3CCOCC3)cc2)nn1	-9%	25µM*
COc1cccc(C(=O)Nc2nc(-c3nnn(-c4ccccc4C(F)(F)F)c3C)ns2)c1	3%	2%
